Source: PubChem BioAssay
CHRM1 antagonist: antagonists of human M1 muscarinic receptor; CHO-K1 hM1, Fluo-8 calcium fluorescence, ACh EC80 antagonist; inhibition, % at 3 µM; 1.3% of 360,000 active; AID 588852;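 active means percent inhibition above its own plate's cutoff, namely the mean of that plate's compound wells plus 3 SD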;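 further: peak over basal fluorescence ratio during 140 s after agonist addition; 0% = ACh EC80 plus DMSO and 100% = DMSO alone without agonist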
Target sequence (P11229 whole entry, looked up): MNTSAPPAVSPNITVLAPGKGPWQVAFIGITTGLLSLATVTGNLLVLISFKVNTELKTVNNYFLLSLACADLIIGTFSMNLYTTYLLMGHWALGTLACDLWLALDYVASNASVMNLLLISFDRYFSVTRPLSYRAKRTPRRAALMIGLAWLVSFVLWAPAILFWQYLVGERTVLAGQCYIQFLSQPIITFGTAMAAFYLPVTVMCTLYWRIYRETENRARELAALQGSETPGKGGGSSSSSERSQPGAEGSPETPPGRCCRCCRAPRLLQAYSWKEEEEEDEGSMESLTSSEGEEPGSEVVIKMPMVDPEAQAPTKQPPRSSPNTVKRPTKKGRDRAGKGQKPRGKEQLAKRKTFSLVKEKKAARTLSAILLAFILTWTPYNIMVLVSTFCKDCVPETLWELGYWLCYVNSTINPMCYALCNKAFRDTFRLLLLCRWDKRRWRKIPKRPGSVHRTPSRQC
CHO-K1 Ca ag: counter-screen for M1 agonists: effect in parental CHO-K1 cells; AID 602248; activation, % at 3 µM; Fluo-8 calcium fluorescence; scaled to maximal ATP response, vehicle zero; 0.48% of 360,000 active; in the data active means activation above about 15%;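 further: untransfected CHO-K1 host cells lacking M1 receptor as counterscreen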
M1 PAM: human CHRM1 positive allosteric modulation | P11229 | 0.088% of 360,000 active | activation, % at 3 µM | CHO-K1 hM1, Fluo-8 calcium fluorescence, ACh EC20; 0% = ACh EC20, 100% = maximal ACh; in the data active means activation above about 19%, passing the limit was not always enough
M1 PAM parental: nonselective activator or artifact in parental CHO-K1 calcium assay; ATP EC20, Fluo-8 calcium fluorescence; 0% at ATP EC20, 100% at ATP max; activation, % at 3 µM; AID 602247; 0.02% of 360,000 active;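 active means activation above the run cutoff, the mean activation of all test compounds plus 3 SD, cut at about 40% in these data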;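 further: peak over basal fluorescence ratio in a 140 s read after ATP addition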
M1 ag: activates human CHRM1 receptor; 0.33% of 360,000 active; activation, % at 3 µM; P11229; CHO-K1 hM1, Fluo-8 calcium fluorescence, agonist mode; 0% DMSO, 100% acetylcholine EC100;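 active means activation above the run's mean compound activation plus 3 SD, cut at about 16% in these data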;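 further: peak over basal fluorescence ratio within a 140 s kinetic read after compound addition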
CHO-K1 Ca antag: nonselective inhibitor or artifact in parental CHO-K1 cells; 0.6% of 360,000 active; inhibition, % at 3 µM; ATP-induced calcium, Fluo-8 fluorescence;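 active means inhibition above a per-plate cutoff, the plate's mean sample inhibition plus 3 SD, cut at about 24% in these data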;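 further: 0% = DMSO plus EC80 ATP and 100% = DMSO alone without ATP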
* = called active by the depositor. Hits are enriched below; roughly 2.4% of the tested compounds scored in any of these assays.

Screening CN(Cc1ccccc1)CC1CCCN(CCc2ccccc2F)C1 (stereo not drawn) returned CHRM1 antagonist 11, CHO-K1 Ca ag 0, M1 PAM -14, M1 PAM parental 0, M1 ag -9 and CHO-K1 Ca antag -9.
For N#CC1CC(c2ccccc2)=NN1c1ccccc1[N+](=O)[O-] (stereo not drawn) the results were CHRM1 antagonist 5, CHO-K1 Ca ag 0, M1 PAM -5, M1 PAM parental -13, M1 ag -6 and CHO-K1 Ca antag 24*.
`Nc1ncnc2c1ncn2[C@@H]1O[C@H](CNS(=O)(=O)c2cc3ccccc3s2)[C@@H](O)[C@H]1O` gave CHRM1 antagonist 1, CHO-K1 Ca ag 1, M1 PAM 0, M1 PAM parental 10, M1 ag -1 and CHO-K1 Ca antag 2.
For Cc1ccc(S(=O)(=O)N2CCCCC2)cc1NC(=O)CSc1nnc(C2CC2)n1C the results were CHRM1 antagonist -4, CHO-K1 Ca ag 0, M1 PAM -4, M1 PAM parental -9, M1 ag -3 and CHO-K1 Ca antag -10.
O=C(c1cccc(C(F)(F)F)c1)C1CCCN(C(=O)c2cc(C3CC3)[nH]n2)C1 (stereo not drawn) was read as CHRM1 antagonist 9, CHO-K1 Ca ag 10, M1 PAM -3, M1 PAM parental -5, M1 ag 0 and CHO-K1 Ca antag 14.
Cc1ccccc1S(=O)(=O)Cc1ccc(C(=O)NCCN(Cc2ccccc2)C(C)C)o1 was read as CHRM1 antagonist 33, CHO-K1 Ca ag 1, M1 PAM -15, M1 PAM parental 2, M1 ag -5 and CHO-K1 Ca antag -11.
`CC1CCN(C(=O)C2CCN(c3nnc(-n4cccc4)s3)CC2)CC1` gave CHRM1 antagonist 9, CHO-K1 Ca ag 1, M1 PAM -10, M1 PAM parental 6, M1 ag -5 and CHO-K1 Ca antag 57*.
CC(C)Oc1ccc(S(=O)(=O)N2CCCCC2)cc1NC(=O)C1CCC1 was read as CHRM1 antagonist -11, CHO-K1 Ca ag -1, M1 PAM 7, M1 PAM parental 6, M1 ag -4 and CHO-K1 Ca antag -12.
Screening CN(CC(=O)Nc1ccc(F)cc1)C(=O)C1CCN(C(=O)Nc2ccccc2)CC1 returned CHRM1 antagonist 3, CHO-K1 Ca ag 0, M1 PAM -4, M1 PAM parental 13, M1 ag -1 and CHO-K1 Ca antag -4.
For O=C(Nc1ccc(C(=O)NCCCN2CCN(c3ccc(F)cc3)CC2)cc1)C1=CSCCO1 the results were CHRM1 antagonist -6, CHO-K1 Ca ag 13, M1 PAM -1, M1 PAM parental 7, M1 ag 17* and CHO-K1 Ca antag 23.
Screening Cc1cc(OCC(=O)Nc2ccc(N3CCCC3)cc2)cc(C)c1Cl returned CHRM1 antagonist 58*, CHO-K1 Ca ag 0, M1 PAM -22, M1 PAM parental 5, M1 ag -5 and CHO-K1 Ca antag -8.
For COc1ccc(NC(=S)NC(NC(=O)c2cccc(Cl)c2)C(Cl)(Cl)Cl)c([N+](=O)[O-])c1 (stereo not drawn) the results were CHRM1 antagonist 26, CHO-K1 Ca ag 15, M1 PAM -14, M1 PAM parental -8, M1 ag 8 and CHO-K1 Ca antag 15.
`Cc1cc(/C=C2\SC(=S)N(Cc3ccco3)C2=O)c(C)n1-c1cccnc1` gave CHRM1 antagonist 7, CHO-K1 Ca ag 2, M1 PAM 6, M1 PAM parental 8, M1 ag 1 and CHO-K1 Ca antag -2.
`O=C(CCc1ccccc1)Nc1cc2c3c(c1)CC(=O)N3CCC2` gave CHRM1 antagonist -6, CHO-K1 Ca ag 1, M1 PAM 9, M1 PAM parental 14, M1 ag -1 and CHO-K1 Ca antag -2.
Screening CCCC(=O)NC(=S)Nc1ccc(N2CCN(C(=O)c3cccs3)CC2)cc1 returned CHRM1 antagonist 27, CHO-K1 Ca ag 15*, M1 PAM -9, M1 PAM parental -12, M1 ag 3 and CHO-K1 Ca antag 14.
`NC(=O)c1ccc(NC(=O)COC(=O)c2ccccc2SCC(=O)N2CCCC2)cc1` gave CHRM1 antagonist -33, CHO-K1 Ca ag 1, M1 PAM 27*, M1 PAM parental 7, M1 ag 5 and CHO-K1 Ca antag -12.
`COc1ccc(C(c2nnnn2C(C)(C)C)N2CCN(C/C=C/c3ccccc3)CC2)cc1` (stereo not drawn) gave CHRM1 antagonist 29, CHO-K1 Ca ag 0, M1 PAM -25, M1 PAM parental 3, M1 ag -5 and CHO-K1 Ca antag -9.
`CN(CC(=O)Nc1cccc(F)c1)C(=O)Cc1n[nH]c(=O)c2ccccc12` gave CHRM1 antagonist 41*, CHO-K1 Ca ag 0, M1 PAM -15, M1 PAM parental 13, M1 ag -3 and CHO-K1 Ca antag -3.
`O=C1c2ccccc2S(=O)(=O)N1Cc1cccc(S(=O)(=O)N2CCOCC2)c1` gave CHRM1 antagonist 5, CHO-K1 Ca ag 3, M1 PAM -1, M1 PAM parental 1, M1 ag -2 and CHO-K1 Ca antag -4.
For CCOC(=O)Nc1ccc2c(c1)N(C(=O)N1CCN(C)CC1)c1ccccc1CC2 the results were CHRM1 antagonist 49*, CHO-K1 Ca ag 0, M1 PAM -16, M1 PAM parental 12, M1 ag 1 and CHO-K1 Ca antag -17.
`COCCCNc1ccn2nc(-c3cccc(OCc4ccccc4)c3)cc2n1` gave CHRM1 antagonist 27*, CHO-K1 Ca ag 2, M1 PAM -11, M1 PAM parental -4, M1 ag -1 and CHO-K1 Ca antag 9.
For CCOC(=O)CNC(=O)N1CCCC(C(=O)c2ccc3c(c2)OCO3)C1 (stereo not drawn) the results were CHRM1 antagonist 2, CHO-K1 Ca ag 0, M1 PAM -3, M1 PAM parental -13, M1 ag -8 and CHO-K1 Ca antag 1.
Cc1cc(/C=C2/SC(=O)NC2=O)c(C)n1-c1ccc(N2CCOCC2)cc1 was read as CHRM1 antagonist -3, CHO-K1 Ca ag 12, M1 PAM 2, M1 PAM parental 35, M1 ag 20* and CHO-K1 Ca antag -9.
For Cc1cc(C)n2nc(SCc3cccc(F)c3)nc2n1 the results were CHRM1 antagonist -7, CHO-K1 Ca ag 2, M1 PAM 7, M1 PAM parental 16, M1 ag -6 and CHO-K1 Ca antag -14.
O=[N+]([O-])c1ccccc1S(=O)(=O)N1CCN(C2CCN(Cc3ccccc3)CC2)CC1 was read as CHRM1 antagonist 54*, CHO-K1 Ca ag 0, M1 PAM -21, M1 PAM parental -3, M1 ag -6 and CHO-K1 Ca antag 3.
Screening Cc1cc2ccccc2n1CCNCc1c(C(=O)N2CCOCC2)nc2ccccn12 returned CHRM1 antagonist -14, CHO-K1 Ca ag 11, M1 PAM 3, M1 PAM parental 12, M1 ag -1 and CHO-K1 Ca antag 24*.
